Screening results as filed in PubChem BioAssay.
Only some compounds are listed: those with a hit (about 7.3% of all), similar ones and a draw of the others.
NPC1 promoter act: NPC1 promoter activation; Potency, µM (doses to about 9.22 µM), for inactives: top-dose activation, hits mostly activators; Huh7 NPC1 promoter luciferase reporter, 24 h; AID 485313; 320,000 compounds, 2.4% hits; also: % of control where 0% means no effect; nearly all actives have a fitted effect of over 60% in size
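Huh7 reporter cells (NPC1 promoter driving luciferase) are dosed with compound for 24 h at 37 °C, 5% CO2; luciferase detection reagent is then added and luminescence measured after 10 min at ambient temperature.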
SMN2 splice up: SMN2 splice variant enhancement | AID 1458 | HEK293 SMN2-luciferase splicing reporter, luminescence, 30-36 h | 210,000 compounds, 2.8% hits | Potency, µM (top dose mostly 46.1 µM), for inactives: at the highest dose activity change, positive = activation, most hits filed as activators; also: % of control where 0% means no effect; nearly all actives have a fitted effect of over 55% in size
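qHTS luciferase splicing reporter: luminescence rises when SMN2 exon 7 is included in transfected HEK293 cells. Compound exposure lasted 30-36 h at 37C, with 4.5 mM final sodium butyrate as control, followed by a ONE-Glo read.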
KinaseGlo FLuc: counter-screen: inhibitors of Kinase-Glo firefly luciferase. Potency, µM (series often up to 38.3 µM), for inactives: at the top dose activity change, negative = inhibition, hits mostly inhibitors. AID 1379. Q27757. Kinase-Glo luciferase, ATP luminescence, 8 min. 200,000 compounds, 0.28% hits; also: % is scaled to controls: 0 for no effect and ±100 for the full control effect; nearly all actives have a fitted effect of over 60% in size
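Luminescence was the read-out, taken after 8-minute incubation at ambient temperature. Luciferase turned over luciferin with 10 uM ATP in imidazole pH 7.2 buffer containing KCl, MgCl2, Tween 20 and BSA.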
Rab9 prom act: Rab9 promoter activation. Potency, µM (doses to about 9.22 µM), inactives show at the highest dose activation, negative = inhibition, most hits filed as activators. AID 485297. Huh7 Rab9 promoter-luciferase reporter, luminescence, 24 h. 320,000 compounds, 2.8% hits; also: % of control where 0% means no effect; nearly all actives have a fitted effect of over 60% in size
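Rab9 promoter-driven luciferase in stably transfected Huh7 cells; 1500 cells/well rested 2 h, exposed to compound in DMSO for 24 h at 37 °C, 5% CO2. Luminescence read 10 min after adding luciferase reagent at ambient temperature.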
FLuc modulator: inhibits or activates purified firefly luciferase, miR-21 counter-screen | P08659 | purified FLuc, Km substrates, luminescence inhibition | Potency, µM (highest dose often 57.5 µM), for the others: at the top dose activity change, negative = inhibition, most hits filed as inhibitors | 360,000 compounds, 6.9% hits | AID 588342;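 also: plate controls were vehicle for no effect and reference inhibitor for full effect; nearly all actives have a fitted effect of over 55% in size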
Target sequence (P08659 whole entry, looked up): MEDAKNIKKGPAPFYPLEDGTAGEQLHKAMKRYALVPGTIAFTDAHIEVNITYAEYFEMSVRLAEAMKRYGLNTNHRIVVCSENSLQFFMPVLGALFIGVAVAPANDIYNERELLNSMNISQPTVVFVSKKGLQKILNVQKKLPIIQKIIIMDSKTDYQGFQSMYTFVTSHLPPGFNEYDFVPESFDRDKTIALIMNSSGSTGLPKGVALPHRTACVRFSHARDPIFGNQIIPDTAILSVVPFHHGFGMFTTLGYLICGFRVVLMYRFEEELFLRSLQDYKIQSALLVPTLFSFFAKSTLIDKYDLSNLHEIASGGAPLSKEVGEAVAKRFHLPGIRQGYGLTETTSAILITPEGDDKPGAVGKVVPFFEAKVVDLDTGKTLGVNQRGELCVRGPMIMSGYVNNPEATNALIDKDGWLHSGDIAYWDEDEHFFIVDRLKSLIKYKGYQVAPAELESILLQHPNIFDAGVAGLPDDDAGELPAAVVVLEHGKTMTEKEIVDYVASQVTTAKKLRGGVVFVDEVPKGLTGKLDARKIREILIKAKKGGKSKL
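Purified P. pyralis luciferase, 10 nM final, with Km-level 10 uM D-luciferin and 10 uM ATP in 50 mM Tris acetate pH 7.5, 10 mM Mg acetate, 0.01% Tween-20, 0.05% BSA; 6-point qHTS titration about 60 µM downward; luminescence read.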
Starred values were filed as active, the others as inactive; ? = inconclusive; nt = no result shown; [ ] = dose if it differs, or a comment. Calls follow the shape of the dose curve; as a rule, active = well fitted curve in the direction sought with a large enough effect; inconclusive = small, poorly fitted or top-dose-only effect, or another doubt; inactive = no such curve, though single readings can be large; an effect the other way counts as inactive or inconclusive. Potency is read from the fitted curve at half-maximal effect.

SMILES	NPC1 promoter act	SMN2 splice up	KinaseGlo FLuc	Rab9 prom act	FLuc modulator
CC(/C=N/NC(=O)c1ccncc1)=C\c1ccccc1	19%	-7%	-5%	-2%	7.6µM*
CN(C)C=NC(=O)c1cc(C(=O)c2ccccc2Cl)c[nH]1	1%	-4%	-2%	-6%	1%
Fc1ccccc1-c1nc(-c2ccccc2)no1	3.5µM*	11µM*	?	2.8µM*	0.6µM*
O=C(OCc1csc(-c2ccccc2)n1)c1cccs1	?	14%	?	?	0.54µM*
Cc1cc(=O)n2c(nc3ccccc32)[nH]1	-1%	-48%	5%	3%	-19%
Cc1cc2c(s1)c1cnn(CC(=O)NCCc3ccccc3)c(=O)c1n2C	-1%	-5%	-9%	-7%	2%
Cc1nc2c(-c3ccccc3)c(C)nn2c(N)c1-c1ccccc1	2.2µM*	13µM*	-7%	1.6µM*	1.1µM*
COc1ccc(-c2cc(C(=O)N3CCCCC3C)no2)cc1OC (stereo not drawn)	nt	8%	nt	nt	-15%
COc1cccc(NC(=O)C2CCN(C(=O)N3CC(C)Oc4ccccc43)CC2)c1 (stereo not drawn)	nt	nt	nt	nt	-6%
CCOC(=O)c1sc(=N)n(-c2ccc(OC)cc2)c1C	30%	14%	-2%	26%	19µM*
Cc1cc(N2CCOCC2)nc2ccccc12	-5%	?	1%	13%	?
O=C(c1cnc(N2CCOCC2)c2ccccc12)N1CCN(c2ccccc2F)CC1	nt	nt	nt	nt	-2%
CCN(Cc1ccccc1)C(=O)Cn1c(=O)n(-c2ccc(Cl)c(Cl)c2)c(=O)c2c(C)c(C(=O)N(C)C)sc21	nt	nt	nt	nt	-9%
O=C(N/N=C/c1cccs1)c1ccccn1	3.5µM*	25µM*	?	2.5µM*	11µM*
CC(=O)c1ccc(NC(=O)CSc2nccn2CCc2ccccc2)cc1	?	15%	-3%	?	13µM*
CC(=O)c1cccc(NC(=S)N2CCC(Cc3ccccc3)CC2)c1	0%	-6%	1%	-1%	-4%
CCCSC1=N/C(=C\C=C\c2ccco2)C(=O)S1	-2%	-6%	5%	1%	11µM*
Oc1ccccc1-c1csc(-c2ccccc2)n1	-5%	?	-21%	?	5.4µM*
CCOc1ccc(NC(=O)CSc2nnc3scc(-c4ccccc4)n23)cc1	nt	-10%	nt	nt	-16%
COc1ccc(C(=O)NCCn2cc(SCC(N)=O)c3ccccc32)cc1	12%	nt	nt	22%	15µM*
CC(C)(C)c1cc(C(=O)/C=C/c2ccc(C(=O)O)cc2)cc(C(C)(C)C)c1	nt	-88%	-4%	nt	nt
CCn1cc(C(=O)O)c(=O)c2cc(F)c(N3CCN(C(=O)Nc4ccccc4)CC3)cc21	-3%	18µM*	-1%	2%	0%
CCc1cccc(NC(=O)Cn2c(=O)n(CCCCCC(=O)NCc3ccc(F)cc3)c(=O)c3sccc32)c1	nt	-3%	nt	nt	-10%
Cc1nn(-c2ccccc2)c(Cl)c1/C=N/NC(=O)c1ccco1	3.2µM*	22µM*	2%	2.5µM*	3.8µM*
Cc1ccc(CC(=O)Nc2ncc([N+](=O)[O-])s2)cc1	?	13µM*	0%	?	15µM*
SMILES	NPC1 promoter act	SMN2 splice up	KinaseGlo FLuc	Rab9 prom act	FLuc modulator
Cc1ccc(NC(=O)NCCN2C(=O)C3C4C=CC(C4)C3C2=O)cc1 (stereo not drawn)	2.5µM*	11µM*	1%	1.6µM*	17µM*
Cc1csc2nc(CSc3ccc(Cl)cc3)cn12	2.5µM*	5µM*	-11%	2.5µM*	5.4µM*
CCc1cccc(C)c1NC(=O)c1cc(S(=O)(=O)N(C)Cc2ccccc2)ccc1F	nt	nt	nt	nt	-7%
COc1cc(C(=O)Nc2ccc3c(c2)OCCO3)c(-n2cnnn2)cc1OC	-5%	-7%	-5%	-3%	1%
COc1ccc(-c2cn3nc(N4CCCC(C(=O)Nc5cc(C)cc(C)c5)C4)sc3n2)cc1 (stereo not drawn)	nt	nt	nt	nt	-19%
COc1ccc(/C=N/Nc2nc3ccccc3s2)cc1O	?	17%	-9%	?	0.24µM*
Fc1cccc(-c2nnn3c2nc(NC2CCCCC2)c2ccccc23)c1	nt	12%	nt	nt	-17%
COc1ccc(C(=O)NCCn2cc(SCC(=O)Nc3ccc4c(c3)OCCO4)c3ccccc32)cc1	nt	-47%	nt	nt	?
C=CCc1c(C)nc(-c2ccccc2)nc1N/N=C(\C)c1ccccc1	0%	-10%	1%	-1%	17µM*
COc1ccc(NC(=O)c2cc(C(C)C)on2)c(OC)c1	?	16µM*	-2%	3.5µM*	?
C=C1C2(C(=O)Nc3ccc(SC(F)F)cc3)CCC(C2)C1(C)C (stereo not drawn)	1%	-33%	0%	-6%	-3%
COc1cccc(N2CCN(C(=O)CN3CCSc4ccc(S(=O)(=O)N(C)C)cc43)CC2)c1	nt	nt	nt	nt	0%
COc1ccc(-n2ncc(C(=O)N3CCN(C4CCCCC4)CC3)c2C2CCN(C(=O)OC(C)(C)C)CC2)cc1	nt	nt	nt	nt	-6%
CC(C)(C)c1ccc2c(c1)OC(C(=O)N/N=C\c1ccc(-c3cccc(C(=O)O)c3)o1)CO2 (stereo not drawn)	5%	nt	nt	1%	19µM*
CCN(CC(=O)O)CC(=O)O	nt	-1%[9.22 µM]	-3%[7.66 µM]	nt	nt
Cc1cc(C)cc(NC(=O)CN(C)S(=O)(=O)c2ccc3c(c2)CCC(=O)N3)c1	nt	-7%	nt	nt	0%
Cc1cc(/C=C2\C(=N)N3N=C(S(C)(=O)=O)SC3=NC2=O)c(C)n1Cc1ccccc1	-4%	-15%	-2%	-4%	17µM*
CC(=O)c1ccc(NC(=O)Nc2ccc3c(c2)nc(C)n3C)cc1	?	?	-7%	3.2µM*	19µM*
CN(C)c1ccc(/C=N/NC(=O)c2ccc(Cl)cc2)cc1	0%	-8%	-1%	0%	?
CCC(=O)Oc1ccc(/C=C(\C#N)c2nc3ccccc3[nH]2)cc1OC	nt	?	nt	nt	2.7µM*
O=C(N/N=C/c1ccc(Cl)cc1Cl)c1cccc(F)c1	1.8µM*	?	-15%	2µM*	3.4µM*
Cc1ccc(-n2nnc(-c3nsc(NC(=O)c4cccc(Cl)c4)n3)c2C)cc1C	nt	nt	nt	nt	3%
CCOC(=O)CC(=O)CSc1nc2c(c(C)c1C#N)CCC2	23%	-6%	0%	6%	11µM*
CN(C)C=NC(=O)c1cc(C(=O)c2ccc(C(C)(C)C)cc2)c[nH]1	1.1µM*	3.2µM*	7%	1.1µM*	9.5µM*
COc1ccc(/C(N)=N/OC(=O)c2ccc(C)c([N+](=O)[O-])c2)cc1OC	10%	-7%	0%	14%	?
Cc1cccc(-c2nc(C#N)c(NCc3ccco3)o2)c1	?	nt	nt	?	11µM*
O=[N+]([O-])c1cccc(C2=N[C@@H](Cc3ccccc3)CO2)c1	nt	nt	0%[39.9 µM]	nt	nt
CCOc1cc(NC(=S)NCC2CCCO2)c(OCC)cc1NC(=O)c1ccc(F)cc1 (stereo not drawn)	-5%	nt	-5%	-6%	27µM*
CC(C)[C@H](NC(=O)c1ccco1)C(=O)OCC(=O)Nc1ccccc1OC(F)F	-1%	2%	-2%	10%	4%
Cc1ccc(-n2ncc3c(N4CCN(Cc5ccccc5)CC4)ncnc32)cc1Cl	nt	nt	nt	nt	-11%
